# Results from PubChem BioAssay AID651784 (National Center for Advancing Translational Sciences (NCATS), 2012).
# Inconclusive results are not listed. Activity calls are given as the source filed them. Calls follow the shape of the dose curve; as a rule, active = well fitted inhibition curve with a large enough effect; inconclusive = small, poorly fitted or top-dose-only effect; inactive = no such curve, though single readings can be large or run the other way.
# Experiment: Acumen qHTS Assay for Inhibitors of the mTORC1 Signaling Pathway in MEF (Tsc2-/-, p53-/-) Cells: Hit Validation;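 also: phospho-rpS6 Ser235/236 immunofluorescence normalized to propidium iodide cell count; nearly all actives have a fitted effect of over 65% in size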;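 as to activity change, negative = inhibition: cells exposed to compound for 24 hours; plate controls were DMSO for no effect and 7.5 nM rapamycin control for full effect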
# Details: Acumen imaging; activity change, negative = inhibition: at 37.3 µM (top of the series)
# Potency is read from the fitted curve at half-maximal effect.
SMILES,Potency,"activity change, negative = inhibition"
CCOc1ccc(NC(=O)CSc2oc(-c3ccc(F)cc3)nc2S(=O)(=O)c2ccc(C)cc2)cc1,4.65 µM (active),–
CC1C(=O)N2CCCc3cc(S(=O)(=O)Nc4ccc(Br)cc4F)cc1c32 (configuration not stated),4.65 µM (active),–
O=C(CCCn1c(=O)c2ccccc2n(Cc2cccc(Cl)c2)c1=O)NCCc1ccc(Cl)cc1,–,-4.01%
Cc1ccc(C(=O)Nc2c(C(=O)NCc3ccc(Cl)cc3)sc3nc(C)cc(C)c23)cc1,–,-89.8%
Cc1ccc(C)c(N2CCN(CCCNC(=O)c3nnc(Cc4ccc(F)cc4Cl)o3)CC2)c1,10.4 µM (active),–
CCOc1cc(CNc2ccc(O)cc2)cc(Cl)c1OCc1ccccc1,–,-9.52%
COc1ccc(CC(=O)Nc2sc3c(c2C(=O)Nc2cccc(C)c2)CCCCC3)cc1,4.14 µM (active),–
Cc1ccc(C(=O)/C=C/c2cn(CC(O)CN3CCCCCC3)c3ccccc23)cc1 (configuration not stated),18.5 µM (active),–
COc1ccccc1CNC(=O)CCCn1c(=O)c2cccn2c2ccccc21,–,-1.89%
COc1ccc(-c2nc(CCNC(=O)c3c(F)cccc3Cl)cs2)cc1,–,-0.104%
CCCN(c1ccccc1CC)S(=O)(=O)c1ccc2c(c1)CC(C)N2C(=O)C1CC1 (configuration not stated),0.521 µM (active),–
Cc1ccc(C)c(Cn2c3ccccc3c3cnn(CC(=O)NC(C)CCc4ccccc4)c(=O)c32)c1 (configuration not stated),7.36 µM (active),–
CC(C)OCc1cc(CN2CCN(c3cccc(C(F)(F)F)c3)CC2)c(O)c2ncccc12,11.7 µM (active),–
CCS(=O)(=O)c1ncc(Cl)c(C(=O)NCc2ccccc2)n1,6.56 µM (active),–
CCCc1oc2ccc(NS(=O)(=O)c3ccc(OCC)cc3)cc2c1C(=O)OCC,4.14 µM (active),–
COc1cc(C(=O)Nc2ccc(NC(=O)c3ccc(C(C)(C)C)cc3)cc2)cc(OC)c1OC,10.4 µM (active),–
CS(=O)(=O)CCNCc1ccc(-c2ccc3ncnc(Nc4ccc(OCc5cccc(F)c5)c(Cl)c4)c3c2)o1,–,5.21%
CCCC(=O)OC1=CN(Cc2ccccc2)S(=O)(=O)c2ccccc21,–,-27.1%
CCC(C)Sc1oc(-c2ccco2)nc1S(=O)(=O)c1ccc(C)cc1 (configuration not stated),–,3.02%

SMILES,Potency,"activity change, negative = inhibition"
CCOc1ccccc1NC(=O)c1cn(C2CCCC2)c(=O)c2c1c1ccccc1n2C,–,-10.9%
COc1ccc(-c2ccc(CCC(=O)O)n2-c2cc(Cl)ccc2O)cc1,–,-7.48%
CCc1nnc(SC(CC)C(=O)Nc2cccc(OC)c2)c2cc3oc(C)cc3n12 (configuration not stated),–,-6.5%
O=S(=O)(NCC(c1ccco1)N1CCN(c2ccc(F)cc2)CC1)c1ccccc1 (configuration not stated),–,12.9%
Cc1ccc(-c2nnn(CC(=O)N(CC(=O)NCCC(C)C)c3ccc(F)cc3)n2)cc1,–,20.3%
Cc1nnc(C(=O)NC(C)(C)c2nc(C(=O)NCc3ccc(F)cc3)c(O)c(=O)n2C)o1,–,-4.28%
COc1ccc(NC(=O)C(NC(=O)/C=C\c2ccc3c(c2)OCO3)c2ccccc2)cc1 (configuration not stated),11.7 µM (active),–
CCCCOc1cccc(C(=O)N2CCN(CCc3ccncc3)CC2)c1,–,0.726%
O=C(COc1ccccc1-c1nc(-c2ccccc2)no1)Nc1cccc([N+](=O)[O-])c1,1.04 µM (active),–
Cc1ccccc1CS(=O)(=O)c1ncc(Cl)c(C(=O)Nc2nnc(C(C)C)s2)n1,–,-92.9%
CC(C)c1ccc(NS(=O)(=O)c2ccc3nc(-c4ccccc4)[nH]c3c2)cc1,–,-0.821%
COC(=O)c1ccccc1NC(=O)CCS(=O)(=O)c1nc(-c2ccc3c(c2)OCO3)cc(C(F)(F)F)n1,–,-88.3%
Cc1ccccc1NC(=O)Cn1cc(C(=O)c2cccs2)c2ccccc21,–,1.72%
COc1ccccc1C1C=C(c2ccc(Cl)cc2)Nc2nc(-c3ccc(Cl)cc3)nn21 (configuration not stated),–,-9.46%
CCN(CC)CCn1c(=N)n(CC(O)COc2ccccc2C)c2ccccc21 (configuration not stated),4.65 µM (active),–
COc1cc(C(=O)n2nc(C)c(Sc3ccc(Cl)cc3)c2C)cc(OC)c1OC,–,-8.63%
Cc1ccc(S(=O)(=O)c2nnn3c2nc(NCc2cccs2)c2sccc23)cc1,–,-1.4%
O=C(Nc1ccc(F)c(F)c1)c1ccc(F)c(S(=O)(=O)N2CCC3(CC2)OCCO3)c1,10.4 µM (active),–
